Screening results: PubChem BioAssay, several laboratories
EBI2 block: antagonists of human EBI2 receptor; EBI2 beta-arrestin recruitment, luminescence, 7a,25-OHC stimulated; inhibition, % at 5 µM; 0.81% of 360,000 active; AID 651636; in the data active = inhibition above about 38%;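 also: enzyme fragment complementation signal reports receptor beta-arrestin coupling in cells; 0% = agonist plus DMSO wells and 100% = wells without agonist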
Target sequence (P32249 whole entry, looked up, the tested form may be a part): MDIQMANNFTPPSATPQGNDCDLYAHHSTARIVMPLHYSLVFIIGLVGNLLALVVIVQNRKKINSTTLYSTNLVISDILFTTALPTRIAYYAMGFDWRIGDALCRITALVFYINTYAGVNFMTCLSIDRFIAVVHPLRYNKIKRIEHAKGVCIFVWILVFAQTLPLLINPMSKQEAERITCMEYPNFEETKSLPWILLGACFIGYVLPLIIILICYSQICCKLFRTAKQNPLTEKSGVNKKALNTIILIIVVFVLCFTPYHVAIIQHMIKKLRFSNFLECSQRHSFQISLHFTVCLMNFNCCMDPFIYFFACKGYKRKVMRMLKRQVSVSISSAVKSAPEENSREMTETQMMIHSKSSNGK
SKKanGAS inh: SKKanGAS growth inhibition; S. pyogenes SKKanGAS, kanamycin growth, BacTiter-Glo, 6 h; inhibition, % at 7.5 µM; 1.3% of 300,000 active; AID 1662;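 active = mean replicate score, as percent of positive control median, at least 50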;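 also: strain carries kanamycin resistance gene driven by streptokinase promoter and grows in 40 µg/ml kanamycin; loss of luminescence reflects streptokinase promoter inhibition or plain growth inhibition; 0% = median of DMSO wells and 100% = positive control at its reference dose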
tim10-1 inh: tim10-1 yeast growth inhibition | AID 463190 | inhibition, % at 20 µM | S. cerevisiae tim10-1 ts strain growth, BacTiter-Glo, 24 h | 2.2% of 330,000 active;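 active = inhibition of at least 40%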;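 also: mutant grown at 25 °C; 0% = DMSO wells with yeast and 100% = wells holding no yeast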
PfHsp90 yeast 2: inhibits growth of yeast expressing Plasmodium falciparum Hsp90; inhibition, % at 9.4 µM; 0.32% of 310,000 active; S. cerevisiae expressing PfHsp90, BacTiter-Glo ATP, 48 h; yeast lacking PDR1 and PDR3 efflux regulators;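 active = every replicate shows inhibition above about 80%, whatever the replicate mean, limit read from the data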;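 also: 0% = DMSO neutral controls and 100% = 20 µM radicicol positive controls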
tim23-1 inh: tim23-1 yeast growth inhibition | S. cerevisiae tim23-1 growth, BacTiter-Glo luminescence, 24 h | inhibition, % at 20 µM | 1.3% of 330,000 active | AID 463212;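 active = growth inhibition of the mutant yeast at or above 50%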;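 also: temperature-sensitive mutant grown at 25 °C; plate controls were DMSO-treated mutant yeast for no effect and medium wells lacking yeast for full effect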
TIM10 inh: growth inhibitors of TIM10 yeast strain; S. cerevisiae TIM10 strain growth, BacTiter-Glo luminescence, 24 h; inhibition, % at 10 µM; 1.4% of 330,000 active;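 active = inhibition of 40% or more at the single tested concentration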;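 also: wild-type TIM10 isogenic control strain grown at permissive 25 °C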
* = called active by the depositor; · = no result shown; + = active, no number. A selection: hits, their analogues and other compounds. The true share with any hit is near 4.7%.

SMILES	EBI2 block	SKKanGAS inh	tim10-1 inh	PfHsp90 yeast 2	tim23-1 inh	TIM10 inh
Cc1ccc(Cn2c(O)c(N=O)c3ccccc32)cc1	-6	10	31	16	26	16
CCOC(=O)C1CCN(C2=C(NS(=O)(=O)c3ccc(Cl)cc3)C(=O)c3ccccc3C2=O)CC1	-1	52*	19	1	37	7
Cc1ccc(NC(=O)CN(C)CC(=O)Nc2sc3c(c2C(N)=O)CCC3)cc1	-1	9	-1	-18	6	9
CC(C)OCCCNC(=O)NC(=O)c1ccc(Cl)cc1	-10	1	12	13	6	-4
COc1ccc([C@H]2CC(=O)C=C(c3cc4ccccc4s3)C2)cc1	63*	·	2	-43	25	-1
Cc1ccc2nc(-c3ccc(NS(C)(=O)=O)cc3)cc(-c3ccccc3)c2c1	16	26	39	137*	35	29
Cc1noc(C)c1CSCC(=O)N(C)CC(=O)Nc1ccccc1C(F)(F)F	-5	·	-5	17	13	10
CCN(CC)c1ccc(C(=O)OCc2cc(=O)oc3cc(O)ccc23)cc1	9	51*	10	-2	1	-6
C/C(=N\N(C)C)C1=C(O)c2ccccc2C1=O	-5	0	8	-11	22	5
N#Cc1c(Nc2ccccc2)sc(C(=O)c2ccc(F)cc2)c1N	7	-3	31	-17	24	29
N#CC1(NC(=O)CN2CCN(S(=O)(=O)c3ccccc3F)CC2)CCCC1	-4	5	-5	9	6	-9
Cc1ccc(OCCSc2nc(NC(C)C)nc(NC(C)C)n2)cc1	3	72*	13	8	24	17
O=C(NC(=S)Nc1ccc(-c2nc3ncccc3o2)cc1)c1ccccc1F	-30	52*	1	1	-2	-3
CC(C)=CCC12Oc3cc(O)ccc3C1(O)Oc1cc(O)c([C@H]3C=C(C)CC(c4ccc(O)cc4O)[C@H]3C(=O)c3ccc(O)cc3O)c(O)c1C2=O (stereo partly drawn)	·	111*	25	·	23	1
CCN(CCCn1c(SCC#N)nc2ccccc2c1=O)c1ccccc1	33	61*	20	8	3	12
COc1cc(Br)c(/C=C/c2ccc3cccc(O)c3n2)cc1OC	9	85*	26	-9	6	12
Cc1ccc(C2=CC(=O)C[C@H](c3ccc(Cl)cc3)C2)cc1	74*	·	6	-17	45	6
CC(C)(C)C1CCC2(CC1)C(C#N)=C(SCC(=O)Nc1ccccc1)NC(=O)C2C#N (stereo not drawn)	-2	68*	40	11	41	11
COc1cc([N+](=O)[O-])cc(/C=N/NC(=O)c2ccc(C)nc2)c1O	-1	82*	31	-6	-10	-7
CCOC(=O)C1=CCN(S(=O)(=O)c2ccc(C)cc2)C1c1cccs1 (stereo not drawn)	-2	·	·	·	·	·
O=C(c1cc2ccccc2oc1=O)N(Cc1ccco1)Cc1cccs1	8	2	27	·	36	2
CC(=O)NC(c1ccco1)c1cc(F)c2cccnc2c1O (stereo not drawn)	-15	·	27	-31	30	-5
Cn1c(-c2c(N)n(CCc3ccccc3)c3nc4ccccc4nc23)nc2ccccc21	18	104*	-29	-10	6	-13
COC(=O)c1c(N2C(=O)CC(Sc3ncccc3C(=O)O)C2=O)sc(C)c1C (stereo not drawn)	-14	-3	-3	7	12	7
CC(C)C1C(c2ccccc2)N(C)C(c2ccccc2)CC1(O)c1ccccc1 (stereo not drawn)	14	88*	19	33	42	29
N#Cc1c(-c2ccccc2)nc(SCC(=O)N2c3ccccc3Sc3ccccc32)[nH]c1=O	-16	73*	2	-13	18	15
CC(C)=CCc1c2c(c(O)c3c(=O)c4c(oc13)-c1cc(O)c(O)cc1OC4C=C(C)C)C=CC(C)(C)O2 (stereo not drawn)	·	93*	25	·	11	-14
COc1ccc(OCCN2CCC(C(=O)NC(c3ccccn3)c3ccccc3OC)CC2)cc1 (stereo not drawn)	4	·	·	·	·	·
